Assay results published in article PMC5540273 (PLoS ONE, 2017).

test system: EGFR; settings: concentration: 1 μM, replicates: in singlicate; n = 1
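Further: KINOMEscan kinase panel screen.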

Compound	%Inh [%]
COc1cc2c(cc1OCCN1CCNCC1)ncc1c3ccc(C#N)cc3[nH]c21	26
CN(c1ccc(NC(=O)Nc2cc(C(F)(F)F)ccc2F)cc1)c1ccnc(Nc2ccc(S(N)(=O)=O)cc2)n1 [GW809893]	4
COc1ccc(Nc2nccc(N3CCC(NC(=O)Nc4cccc(OC)c4)C3)n2)cc1 (stereo not shown) [GSK1379742]	20
COc1cccc(-c2ccc3c(NC(=O)C4CC4)n[nH]c3n2)c1 [SB-710903]	20
CNC(=O)c1ccccc1Nc1nc(Nc2ccc(N3CCOCC3)cc2)ncc1Cl.Cl [GSK1576028]	98.8
O=C(NC1CCN(c2ccnc(Nc3ccc(F)cc3)n2)C1)c1cc2ccccc2s1 (stereo not shown) [GSK1379716]	22
O=C(Nc1cccc(Oc2ccc3nc(NC(=O)C4CC4)cn3n2)c1)c1ccccc1C(F)(F)F	82
Cl.c1ccc(-c2ccc3c(Nc4ccc5[nH]ncc5c4)ccnc3c2)nc1 [GW440137]	66
Cl.Cl.NCC(NC(=O)c1cc(-c2ccccc2)c(-c2ccnc3[nH]ccc23)s1)c1ccccc1 (stereo not shown) [GSK1321561]	84
C[C@@H](Oc1cc(-n2cnc3cc(-c4ccnc(NCCS(C)(=O)=O)c4)ccc32)sc1C(N)=O)c1ccccc1Cl [GSK907232]	35
O=C(Nc1cccc(-c2nn3ccccc3c2-c2ccnc(Nc3cccc(F)c3)n2)c1)c1c(F)ccc(F)c1Cl [GSK357952]	100
Cc1occc1-c1ncc(OC[C@@H](N)Cc2c[nH]c3ccccc23)cc1-c1ccc2[nH]nc(C)c2c1.O=C(O)C(F)(F)F [GSK682037]	94.3
CCc1ccc(-c2ccc3c(c2)-c2c(cnn2C)S(=O)(=O)N3C)cc1	15
O=c1[nH]cc(-c2ccc(N3CCOCC3)cc2)c2sc(-c3cn[nH]c3)cc12 [GSK2276055]	18
Cc1cccc(NC(=O)Nc2ccc(Oc3ncnc4ccn(C)c34)cc2)c1	1
CC(C)(C)c1ccc2nccc(Nc3cccc(O)c3)c2c1 [GW856795]	63
COc1cc(Nc2nccc(-c3c(-c4cccc(NC(=O)c5c(F)cccc5F)c4)nn4ccccc34)n2)cc(OC)c1OC [GSK323521]	38
CCn1c(-c2nonc2N)nc2c(C#CC(C)(C)O)ncc(OCCCCN)c21.O=C(O)C(F)(F)F.O=C(O)C(F)(F)F [GSK507274]	9
O=C(Nc1cccc(-c2nn3ncccc3c2-c2ccnc(Nc3ccccc3)n2)c1)c1c(F)cccc1F [GSK198271]	100

Compound	%Inh [%]
Cn1cc(-c2ccc3c(c2)CCN3C(=O)Cc2cccc(Cl)c2)c2c(N)ncnc21 [GSK2606590]	2
CN1CCN(Cc2cccc(-c3ccc4c(Nc5ccc(Oc6ccccc6)cc5)ccnc4c3)c2)CC1 [GW578342]	87
Oc1cc(Nc2ccnc3cc(I)ccc23)ccc1F [GW552771]	32
CCCCc1nn2ncccc2c1-c1ccnc(Nc2ccc(N3CCN(C)CC3)cc2)n1 [GW684941]	81
O=C(Nc1n[nH]c2cc(-c3ccoc3)ccc12)C1CC1 [SB-738481]	6
COc1cccc(C2=C(Nc3ccc(Cl)c(C(=O)O)c3)C(=O)NC2=O)c1 [SB-390769]	24
CCS(=O)(=O)c1ccc(OC)c(Nc2nccc(-c3c(-c4cccc(NC(=O)c5c(F)cccc5F)c4)nn4ncccc34)n2)c1 [GSK326180]	99.3
Nc1ncc(-c2cccnc2)c2scc(-c3ccc4c(c3)CCN4C(=O)Cc3ccccc3)c12 [GSK683281]	16
Cc1ccc(C(=O)N2CC[C@@H](O)C2)cc1-n1c(C)cc(OCc2ccc(F)cc2F)c(Br)c1=O	0
CC(=O)Nc1nc2cnc(Nc3cc(NC(=O)c4cccc(C5(C#N)CC5)c4Cl)ccc3C)nc2s1	0
COc1cc(Nc2nccc(N3CCC(NC(=O)c4cc5ccccc5s4)C3)n2)cc(OC)c1OC (stereo not shown) [GSK1379760]	45
Cc1ccc(C(=O)Nc2ccc(Nc3ccnc4cc(-c5nccs5)ccc34)cc2O)cc1.Cl [GW494702]	45
Cc1ccc(C)c(NC(=O)NC2CCN(c3ccnc(Nc4ccc(F)cc4)n3)C2)c1 (stereo not shown) [GSK1379720]	0
CN(C)S(=O)(=O)c1cc(-c2ccc3nccc(-c4cccc(S(N)(=O)=O)c4)c3c2)cnc1N [GSK1669921]	18
COc1cccc(NC(=O)NC2CCN(c3ccnc(Nc4cc(OC)c(OC)c(OC)c4)n3)C2)c1 (stereo not shown) [GSK1379763]	12
Fc1ccc(-c2ncn(C3CCNCC3)c2-c2ccnc(Oc3ccc(-c4ccccc4)cc3)n2)cc1 [SB-245391]	3
Cn1cc(-c2[nH]c3cc(NC(=O)[C@H](N)C4CCCCC4)cc4c3c2C=NNC4=O)cn1	81
Cl.Cl.NCC(NCc1ccc(-c2ccnc3[nH]ccc23)s1)c1ccccc1 (stereo not shown) [GSK1321565]	24
